Assay results as given in PubChem BioAssay (NCATS).
Records with an inconclusive call do not appear. A call without a number means that no potency is given here. A number with no mark means an inactive call. The source made the active and inactive calls. The call rests on the fitted dose curve; in most records, active means well fitted inhibition curve with a large enough effect; inconclusive means small, poorly fitted or top-dose-only effect; inactive means flat fitted curve, though single readings scatter.

What was measured:
[1] = qHTS profiling for inhibitors of Plasmodium falciparum proliferation (AID 504749); further: nearly all actives have a fitted effect of over 60% in size; conditions: P. falciparum in erythrocytes, SYBR Green DNA, 72 h
Summary of the method: (§1)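 Each compound contacts P. falciparum-infected red blood cells for 72 h at 37 C; lysis buffer (Tris, EDTA, saponin, Triton X, SYBR Green I) is added and fluorescence measured next morning; values normalized to controls.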

3D7 = experiment: as above; conditions: P. falciparum in erythrocytes, SYBR Green DNA, 72 h; series mostly up to 28.7 µM
Summary of the method: as §1

AA1029 = experiment: as above; conditions: P. falciparum in erythrocytes, SYBR Green DNA, 72 h; series mostly up to 28.7 µM
Summary of the method: as §1

AS120 = experiment: as above; conditions: P. falciparum in erythrocytes, SYBR Green DNA, 72 h; series mostly up to 28.7 µM
Summary of the method: as §1

ATS189 = experiment: as above; conditions: P. falciparum in erythrocytes, SYBR Green DNA, 72 h; series mostly up to 28.7 µM
Summary of the method: as §1

ATS95 = experiment: as above; conditions: P. falciparum in erythrocytes, SYBR Green DNA, 72 h; series mostly up to 28.7 µM
Summary of the method: as §1

C2A = experiment: as above; conditions: P. falciparum in erythrocytes, SYBR Green DNA, 72 h; series mostly up to 28.7 µM
Summary of the method: as §1

CP185 = experiment: as above; conditions: P. falciparum in erythrocytes, SYBR Green DNA, 72 h; series mostly up to 28.7 µM
Summary of the method: as §1

CP191 = experiment: as above; conditions: P. falciparum in erythrocytes, SYBR Green DNA, 72 h; series mostly up to 28.7 µM
Summary of the method: as §1

CP192 = experiment: as above; conditions: P. falciparum in erythrocytes, SYBR Green DNA, 72 h; series mostly up to 28.7 µM
Summary of the method: as §1

7G8 = experiment: as above; conditions: P. falciparum in erythrocytes, SYBR Green DNA, 72 h; series mostly up to 28.7 µM
Summary of the method: as §1

[2] = at 28.7 µM (top of the series), parasite line A
[3] = at 28.7 µM (top of the series), parasite line B
[4] = at 12.8 µM (top of the series), parasite line A
[5] = at 12.8 µM (top of the series), parasite line B
Potency means the concentration at half of the fitted maximal effect.

Row | Compound | activity, negative = inhibition [1, 2] [%] | activity, negative = inhibition [1, 3] [%] | Potency (3D7) | Potency (AA1029) | Potency (AS120) | Potency (ATS189) | Potency (ATS95) | Potency (C2A) | Potency (CP185) | outcome (CP191) | outcome (CP192) | Potency (7G8) | activity, negative = inhibition [1, 4] [%] | activity, negative = inhibition [1, 5] [%]
1 | CC(=O)N[C@@H](Cc1ccc(O)cc1)C(=O)O | 9.07 | 9.16 | inactive | inactive | inactive | inactive | inactive | inactive | inactive | inactive | inactive | – | – | –
2 | C[C@H]1COc2c(C3(N)CC3)c(F)cc3c(=O)c(C(=O)O)cn1c23 | -1.84 | -23.2 | – | inactive | inactive | inactive | inactive | inactive | inactive | inactive | inactive | inactive | – | –
3 | CC(=O)SC[C@@H](Cc1ccccc1)C(=O)NCC(=O)OCc1ccccc1 | – | – | inactive | inactive | inactive | inactive | inactive | inactive | inactive | inactive | inactive | – | -4.01 | -5.82
4 | CN(C/C=C/C#CC(C)(C)C)Cc1cccc2ccccc12 | -1.32 | -6.19 | inactive | inactive | inactive | inactive | inactive | inactive | inactive | inactive | inactive | – | – | –
5 | COc1ccc2cc(CCC(C)=O)ccc2c1 | – | – | inactive | inactive | – | inactive | inactive | inactive | inactive | inactive | inactive | inactive | 8.55 | 1.23
6 | Nc1c2c(nc3c1CCC3)CCCC2 | – | – | – | – | – | – | – | – | – | – | – | 11.2 µM (active) | – | –
7 | Nc1ccc(S(=O)(=O)c2ccc(N)cc2)cc1 | 2.8 | 7.07 | inactive | inactive | inactive | inactive | inactive | inactive | inactive | inactive | inactive | – | – | –
8 | CCN1CC(CCN2CCOCC2)C(c2ccccc2)(c2ccccc2)C1=O (configuration not stated) | 10.7 | -5.11 | inactive | – | inactive | – | inactive | inactive | inactive | inactive | inactive | – | – | –
9 | Cc1cc(C)c(NC(=O)CN(CC(=O)O)CC(=O)O)c(C)c1Br | – | – | inactive | – | – | – | – | – | – | – | inactive | inactive | – | –
10 | CN1C[C@@H]2C[C@H]1CN2c1cc2c(cc1F)c(=O)c(C(=O)O)cn2C1CC1 | – | – | – | – | – | – | – | – | – | – | inactive | – | – | –
11 | CC(CN(C)C)C(C)(O)Cc1ccc(Cl)cc1 (configuration not stated) | 6.13 | 10.7 | inactive | – | – | – | – | inactive | – | inactive | – | – | – | –
12 | Cc1[nH]c(C)c(Cl)c(=O)c1Cl | – | – | – | inactive | inactive | inactive | inactive | inactive | inactive | – | inactive | 11.2 µM (active) | – | –
13 | Cc1c(I)c(=O)n(-c2ccccc2)n1C | 2.47 | – | inactive | inactive | inactive | inactive | inactive | inactive | inactive | inactive | inactive | inactive | – | –
14 | O=C1c2ccccc2S(=O)(=O)N1CCCCN1CCN(c2ncccn2)CC1 | -16.2 | 25.9 | inactive | inactive | inactive | inactive | inactive | inactive | inactive | inactive | inactive | – | – | –
15 | Cc1cc(-n2nc3ccc(Cl)cc3n2)c(O)c(C(C)(C)C)c1 | – | – | inactive | – | – | – | – | – | – | – | inactive | inactive | – | –
16 | O=C1CC[C@@H](C(=O)O)N1 | 0.206 | 18.2 | inactive | inactive | inactive | inactive | inactive | inactive | inactive | inactive | inactive | – | – | –
17 | Nc1ncnc(Nc2ccccc2)n1 | -28.4 | – | inactive | inactive | inactive | inactive | inactive | inactive | inactive | – | inactive | inactive | – | –
18 | Cc1cc(O)cc(C)c1Cl | -2.51 | -4.56 | inactive | inactive | inactive | – | – | inactive | inactive | – | inactive | 10 µM (active) | – | –

Row | Compound | activity, negative = inhibition [1, 2] [%] | activity, negative = inhibition [1, 3] [%] | Potency (3D7) | Potency (AA1029) | Potency (AS120) | Potency (ATS189) | Potency (ATS95) | Potency (C2A) | Potency (CP185) | outcome (CP191) | outcome (CP192) | Potency (7G8) | activity, negative = inhibition [1, 4] [%] | activity, negative = inhibition [1, 5] [%]
19 | CCCCCCCCCCC(CO)CCCCCCCC (configuration not stated) | -1.63 | 6.03 | inactive | inactive | inactive | inactive | inactive | inactive | inactive | inactive | inactive | – | – | –
20 | CCN(CC)CCOC(=O)C(c1ccccc1)c1ccccc1 | -8.73 | -12.1 | inactive | inactive | inactive | inactive | inactive | inactive | inactive | inactive | inactive | – | – | –
21 | O=C1C(c2[nH]c3ccccc3c2O)=Nc2ccccc21 | – | – | – | inactive | – | – | inactive | – | inactive | – | inactive | – | – | –
22 | NC(=O)CCCCC1CCSS1 (configuration not stated) | -3.84 | -4.11 | inactive | inactive | – | – | inactive | inactive | inactive | inactive | inactive | – | – | –
23 | Cc1cc(OI)c(C(C)C)cc1-c1cc(C(C)C)c(OI)cc1C | – | – | – | – | – | – | – | – | inactive | – | – | 7.94 µM (active) | – | –
24 | CC(C)=CCC/C(C)=C/CO | -3.97 | – | inactive | inactive | inactive | inactive | inactive | inactive | inactive | inactive | inactive | inactive | – | –
25 | CC(=O)OC[C@H]1O[C@@](COC(C)=O)(O[C@H]2O[C@H](COC(C)=O)[C@@H](OC(C)=O)[C@H](OC(C)=O)[C@H]2OC(C)=O)[C@@H](OC(C)=O)[C@@H]1OC(C)=O | – | 21.3 | inactive | inactive | – | – | – | inactive | – | – | inactive | inactive | – | –
26 | OCC(O)CS (configuration not stated) | 2.38 | – | inactive | inactive | inactive | inactive | inactive | inactive | inactive | inactive | inactive | inactive | – | –
27 | COc1nccnc1NS(=O)(=O)c1ccc(N)cc1 | 0.889 | -0.327 | – | inactive | inactive | inactive | inactive | inactive | inactive | inactive | inactive | inactive | – | –
28 | O=C1c2ccccc2C(=O)C1c1ccc(Br)cc1 | – | – | 11.2 µM (active) | – | inactive | inactive | – | inactive | inactive | – | inactive | 11.2 µM (active) | – | –
29 | CCCCCC(C)N (configuration not stated) | – | -25.4 | – | – | – | – | inactive | inactive | inactive | – | inactive | 10 µM (active) | – | –
30 | O=C1c2cccc(O)c2C(=O)c2c(O)cccc21 | -0.153 | 3.79 | inactive | inactive | inactive | inactive | inactive | inactive | inactive | inactive | inactive | – | – | –
31 | CCCCCCCC(=O)OCC(COC(=O)CCCCCCC)OC(=O)CCCCCCC | 4.54 | – | inactive | inactive | inactive | inactive | inactive | inactive | inactive | inactive | inactive | inactive | – | –
32 | NCc1ccc(S(N)(=O)=O)cc1 | – | – | inactive | inactive | inactive | – | inactive | inactive | inactive | inactive | inactive | – | 6.73 | 11
33 | O=C(c1ccccc1)C(O)c1ccccc1 (configuration not stated) | – | -14.9 | inactive | inactive | inactive | inactive | inactive | inactive | inactive | inactive | inactive | inactive | – | –
34 | Cc1c(NC(=O)c2cccnc2)c(=O)n(-c2ccccc2)n1C | – | – | inactive | inactive | inactive | inactive | inactive | inactive | inactive | inactive | inactive | – | 17.3 | 5.39
35 | CC(=O)N(CC(O)CO)c1c(I)c(C(=O)NCC(O)CO)c(I)c(C(=O)NCC(O)CO)c1I (configuration not stated) | 7.48 | 5.34 | inactive | inactive | inactive | – | inactive | inactive | inactive | – | inactive | 11.2 µM (active) | – | –
36 | CC(=O)Oc1cccc(O)c1 | 4.48 | 12.6 | inactive | inactive | inactive | inactive | inactive | inactive | inactive | inactive | inactive | – | – | –
